The campaign covered roughly 69,000 compounds. About 1,000 (1.4%) showed an effect of 50% or more. This excerpt belongs to a sample that is enriched for strong results.

This assay has as its system Leishmania donovani. Kind of assay: Leishmania intramacrophage assay. Format: functional, organism-based. More on the design: scale not given: in the data most compounds retested in dose-response had high values.

As to `Cc1noc(C)c1CN1CCO[C@H]2CN(Cc3cccc(F)c3)C[C@H]21.O=C(O)C(F)(F)F.O=C(O)C(F)(F)F`, the “Percent Effect” value (30.3 µM, […]) turned out to be 56.73%. The same measure, in the same setting: to `CCC(=O)N1CCC2(CCN(Cc3cccc(F)c3)CC2)CC1.O=C(O)C(F)(F)F` belongs 2.147%; to `Cc1noc(C)c1CN1CCO[C@H]2CN(C(=O)C3CCOCC3)C[C@H]21.O=C(O)C(F)(F)F`, 32.17%. For the compound `Cc1noc(C)c1CN1CCN(Cc2ccncc2)c2ncccc2C1.O=C(O)C(F)(F)F.O=C(O)C(F)(F)F.O=C(O)C(F)(F)F`, under “30 µM, 30.03 µM”, the “Percent Effect” value was -14.87%. In the case of `Cc1noc(C)c1CN1CCN(Cc2cccnc2)c2ncccc2C1.O=C(O)C(F)(F)F.O=C(O)C(F)(F)F.O=C(O)C(F)(F)F`, the “Percent Effect” value (30.3 µM, […]) turned out to be 57.48%. On the same count and under the same terms, to `CC(=O)N1CCC2(CCN(Cc3cccc(F)c3)CC2)CC1.O=C(O)C(F)(F)F` belongs 20%; to `Cc1noc(C)c1CN1CCC2(CCN(Cc3cccc(F)c3)CC2)C1.O=C(O)C(F)(F)F.O=C(O)C(F)(F)F`, 59.23%; to `Cc1ccc(-c2nc(C(=O)N(C)CC(=O)N(C)C)cs2)c(C)c1`, -31.91%. `CCS(=O)(=O)N1CCC(NCC2CNc3cc(C)nn3C2)CC1` (centres undefined): the “Percent Effect” value (30.3 µM, […]) is on record as -7.273%. As to `CC(=O)N1CC(=O)N(c2ccsc2)CC12CCN(Cc1ccoc1)C2` (centres undefined), the “Percent Effect” value (30.3 µM, […]) was determined as 14.63%. `CC1CN(C)CCN1C(=O)c1ccn(-c2cccc(F)c2)n1` (centres undefined): the “Percent Effect” value (30 µM) worked out at 3.559%. Regarding `CCc1nnc(CNC2CCc3nc(C(C)C)nn3C2)o1` (centres undefined), the “Percent Effect” value (30.3 µM, […]) is given as -6.024%.

Consider `Cc1csc(-c2ccc(NC(=O)N3CCOCC3)cc2)n1`, for which the “Percent Effect” value (30.3 µM, […]) is recorded as -0.9004%. Still for that read-out and setting: to `Cc1csc(NC(=O)c2ccc(NC(=O)N3CCOCC3)cc2)n1` belongs 69.81%; to `Cc1csc(-c2cccc(NC(=O)N3CCOCC3)c2)n1`, 24.69%; to `CC(c1nc(C2CC2)no1)N(C)Cc1ccc2c(c1)OCCO2` (centres undefined), 14.22%. Same read-out and setting: to `COc1ccc2cc(CN(C)C(C)c3nc(C(C)(C)C)no3)ccc2c1` (centres undefined) belongs 20.66%; to `COc1ccc2cc(CN(C)C(C)c3nc(C4CC4)no3)ccc2c1` (centres undefined), 57.64%; to `CSCc1noc(CNC(=O)c2cc(C)c(C)[nH]c2=O)n1`, 20.7%. On the same count and under the same terms, to `O=C(CN1CCC(Nc2ncccn2)CC1)Nc1ccccc1` belongs 51.04%. In the case of `Cc1cnc(NC2CCN(CC(=O)Nc3ccccc3)CC2)nc1C`, the “Percent Effect” value (30.3 µM, […]) was 18.37%. On the same count and under the same terms, to `COc1ccnc(NC2CCN(CC(=O)Nc3ccccc3)CC2)n1` belongs -0.8363%. Regarding `CCc1nnc(CN(CC)C(=O)C2CC(=O)N(C3CCCC3)C2)o1` (centres undefined), under “30.3 µM, […]”, the “Percent Effect” value is given as -15.82%. For `Cc1nn(C)c(Oc2ccc(Cl)cc2)c1CN1CCOC(CN)C1` (centres undefined), the “Percent Effect” value (30.3 µM, […]) was determined as 3.142%. The same measure, in the same setting: to `Cc1nn(C)c(Oc2ccc(Cl)cc2)c1CN1CCC(CN)C1` (centres undefined) belongs 74.8%; to `Cc1nn(C)c(Oc2ccc(Cl)cc2)c1CN1CC[C@H](CO)[C@@H](O)C1`, 9.933%. Same read-out and setting: to `Cc1cccc(SC2CCN(C(=O)CCCS(N)(=O)=O)CC2)c1` belongs 24.28%.

For the compound `CC(=O)NCCCC(=O)N1CCC(Sc2cccc(C)c2)CC1`, the “Percent Effect” value (30.3 µM, […]) is 42.91%. Turning to `Cc1cccc(SC2CCN(C(=O)CCCn3cnnn3)CC2)c1`, where the note is “30.3 µM, […]”, the “Percent Effect” value is 53.34%. Take `CCOCC(=O)N1CSCC1C(=O)N(C)Cc1ccco1` (centres undefined): the “Percent Effect” value (30 µM) is listed as 13.38%. As to `Cc1nc(N2CC[C@@H](c3ccc4ccccc4c3)[C@H](O)C2)no1`, the “Percent Effect” value (30.3 µM, […]) turned out to be 18.28%. On the same count and under the same terms, to `CCCc1nc(N2CC[C@@H](c3ccc4c(c3)OCO4)[C@H](O)C2)no1` belongs 11.09%; to `CCCc1nc(N2CC[C@@H](c3ccc4ccccc4c3)[C@H](O)C2)no1`, 50.36%; to `Cc1cc(N2CCc3c(nc(C(C)C)n3C)C2)nc(N)n1`, 17.43%. Regarding `Cc1nc(C)n(CC2CCCN(CC(=O)Nc3ccncc3)C2)n1` (centres undefined), where the note is “30 µM”, the “Percent Effect” value was determined as 29.85%. With `Cc1nc(C)n(CC2CCCCN2CC(=O)Nc2ccncc2)n1` (centres undefined), the “Percent Effect” value (30 µM, 30.03 µM) is listed as -8.014%. Take `Cc1nc(C)n(CC2CCCN2CC(=O)Nc2cccnc2)n1` (centres undefined): the “Percent Effect” value (30.3 µM, […]) came to 2.659%. The same measure, in the same setting: to `Cc1nc(C)n(CC2CCCN(CC(=O)Nc3cccnc3)C2)n1` (centres undefined) belongs 59.36%. Take `Cc1nc(C)n(CC2CN(CC(=O)Nc3cccnc3)CCO2)n1` (centres undefined): the “Percent Effect” value (30 µM, 30.03 µM) worked out at 31.54%. For `Cc1nc(C)n(CC2CCCN2CC(=O)Nc2ccncc2)n1` (centres undefined), the “Percent Effect” value (30.3 µM, […]) is given as 50.98%. Consider `Cc1nc(CN(C)C2CCCN(Cc3noc(C4CC4)n3)C2)oc1C` (centres undefined), for which, for the setting “30 µM”, the “Percent Effect” value is reported as -8.721%. In the case of `OCc1ccc(-c2nccn2CCc2nc3c(s2)CCCC3)o1`, for the setting “30.3 µM, […]”, the “Percent Effect” value is -3.192%. On to `O=C(NCCc1ccn(-c2ccc(F)cc2)n1)C1CCCOC1` (centres undefined), for which, under “30.3 µM, […]”, the “Percent Effect” value is 11.22%. Still for that read-out and setting: to `CCN(CC)C(=O)NC(C)c1ccc(Oc2cccnc2)c(F)c1` (centres undefined) belongs -9.456%. As for `CC(NC(=O)CN(C)C(C)C)c1ccc(Oc2cccnc2)c(F)c1` (centres undefined), the “Percent Effect” value (30.3 µM, […]) worked out at 51.39%. In the case of `CC(NC(=O)N(C)C1CC1)c1ccc(Oc2cccnc2)c(F)c1` (centres undefined), the “Percent Effect” value (30.3 µM, […]) came to 4.744%. `C=C(C)COc1cccc(C(=O)N(CC)Cc2noc(C)n2)c1`: the “Percent Effect” value (30.3 µM, […]) is 17.93%. For `Cc1nc[nH]c1CN(Cc1ccccc1F)C1CC(C)(C)NC(C)(C)C1.O=C(O)CC(O)(CC(=O)O)C(=O)O`, the “Percent Effect” value (30.3 µM, […]) stood at 53.75%. For the compound `Cc1nc[nH]c1CN(Cc1ccccc1)C1CC(C)(C)NC(C)(C)C1.O=C(O)CC(O)(CC(=O)O)C(=O)O`, the “Percent Effect” value (30.3 µM, […]) amounted to 45.23%.
